Over roughly 18,000 sequences, “log2 normalized intensity” has its median near 0.39; the highest 2% begin near 6.6. Only a selection was taken, and the highest values are over-represented in it overall.
Biological target: T1, HNF4alpha2 (COS-7 nuclear extract) (Homo sapiens, UniProt P41235 1-474)
T1 sequence: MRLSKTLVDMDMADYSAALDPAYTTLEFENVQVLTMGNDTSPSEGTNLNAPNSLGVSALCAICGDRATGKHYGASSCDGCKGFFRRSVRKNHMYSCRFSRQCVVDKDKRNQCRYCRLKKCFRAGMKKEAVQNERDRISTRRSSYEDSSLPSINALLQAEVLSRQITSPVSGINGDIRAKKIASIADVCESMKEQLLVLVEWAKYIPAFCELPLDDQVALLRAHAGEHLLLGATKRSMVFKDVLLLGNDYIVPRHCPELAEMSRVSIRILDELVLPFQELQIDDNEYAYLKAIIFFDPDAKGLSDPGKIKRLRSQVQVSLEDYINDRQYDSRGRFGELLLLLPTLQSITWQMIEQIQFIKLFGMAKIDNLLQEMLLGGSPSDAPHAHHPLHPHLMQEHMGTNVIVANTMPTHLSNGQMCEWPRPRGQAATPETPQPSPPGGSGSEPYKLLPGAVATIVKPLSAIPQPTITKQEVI
Experiment: protein-binding microarray; COS-7 nuclear extract on double-stranded Agilent 4x180k PBM; binding buffer, salt, pH and temperature not given in the material; high values mean tight binding
Settings: chain copies: 2; label: 3' end of strand 1 on the slide; dsDNA, one strand shown
Outline: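 A custom Agilent SurePrint G3 4x180k array, spotted in quadruplicate with ~44,000 test sequences as ~60-nt oligonucleotides made double-stranded, was incubated with nuclear extracts. The extracts came from COS-7 cells transiently transfected by CaPO4 with a human HNF4α isoform expression vector. Bound HNF4α was imaged on an Agilent G2565CA scanner at 2-µm resolution, and the binding signal was taken as Agilent software's background-corrected, normalized gProcessedSignal.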

Sequence	binding signal [log2 normalized intensity]
GGGCCCTGACCTCAAGTGACCTTTGACCTCGCCTAGGGAGATTAGAGTATCGGTCGA	12.1
GGGGACCTTTGGCCTTTACCTGTTACTTATGCCTAGGGAGATTAGAGTATCGGTCGA	3.57
ACCAGACTACCTCTTTAGGCTGGACTCTGAGCCTAGGGAGATTAGAGTATCGGTCGA	3.96
GTCAAAACTTTGTTTGAGTTCCAAAGTCCAGCCTAGGGAGATTAGAGTATCGGTCGA	6.99
ATGTGGGGAAACTGGACTGTAATTTGTGGTGCCTAGGGAGATTAGAGTATCGGTCGA	1.43
CTGTGCTGCCCTTTGCCCTTTGGGAAGGGGGCCTAGGGAGATTAGAGTATCGGTCGA	5.8
ACCCTTTGAGTCCTTCATGGCTACCCTTCAGCCTAGGGAGATTAGAGTATCGGTCGA	0.859
TCCTCCCCTCCCCTCCCCCCACTCAAAATAGCCTAGGGAGATTAGAGTATCGGTCGA	6.79
CAAAGGACATTTCTAAAAATAGCCTTACTTGCCTAGGGAGATTAGAGTATCGGTCGA	-0.901
CTGGGCCCTGCCTGACCTGCCCTTTGTCCCGCCTAGGGAGATTAGAGTATCGGTCGA	6.28
TGGACTTTGGTCCTGGTCAGACTTGCCACGGCCTAGGGAGATTAGAGTATCGGTCGA	4.5
TTTCTCTTTTGACCTTTGGACTTTCACATTGCCTAGGGAGATTAGAGTATCGGTCGA	10.5
TTAAATCCTATCCTAGGGTTAAAGTCTACAGCCTAGGGAGATTAGAGTATCGGTCGA	4.31
TACCATGGGAGACCTCAGGGGTCATCAGATGCCTAGGGAGATTAGAGTATCGGTCGA	2.49
AAAAGGATGCTAGGTTTGTGAGTCCAAAGGGCCTAGGGAGATTAGAGTATCGGTCGA	4.16
CCACCCACACTGCAGCAAAACTTTAGGACTGCCTAGGGAGATTAGAGTATCGGTCGA	0.141
CCTTGGCTGTGTGACTCACCTTTGCTCTGAGCCTAGGGAGATTAGAGTATCGGTCGA	3.71
CTTTGTGGCAGGAGGAGCTGTTTGACATCCGCCTAGGGAGATTAGAGTATCGGTCGA	0.0869
TTGATATTTATCAAGATGAACTTTGACCCAGCCTAGGGAGATTAGAGTATCGGTCGA	10.8
GACAGCTGGGCCCTGCCTGACCTGCCCTTTGCCTAGGGAGATTAGAGTATCGGTCGA	4.42
AGGCCAGCTCATAGGGATCAGATAAGAAGTGCCTAGGGAGATTAGAGTATCGGTCGA	-0.997
ACGTTCACGTCTCAAGCTTCAGGAGTCCACGCCTAGGGAGATTAGAGTATCGGTCGA	2.07

Sequence	binding signal [log2 normalized intensity]
GTTATGAGTCTGTTGTCTAACATTTTTGACGCCTAGGGAGATTAGAGTATCGGTCGA	0.629
ACCTTTGACCTGGTACTATGACCTTTCACCGCCTAGGGAGATTAGAGTATCGGTCGA	7.01
TCCTCAGGGAATTTCTAGGTTTGATCTTTGGCCTAGGGAGATTAGAGTATCGGTCGA	2.95
AGCAGATGGCCAGCCTTTGGACTTTGAACTGCCTAGGGAGATTAGAGTATCGGTCGA	10.7
AGAAAGACATGTTTCTAACTGCCCGCATTCGCCTAGGGAGATTAGAGTATCGGTCGA	0.246
GACATGCAGTATGGGGACTTTGGACTCCTGGCCTAGGGAGATTAGAGTATCGGTCGA	7.53
CTGAGATAGTCATTCTTCTACAGTGTTTACGCCTAGGGAGATTAGAGTATCGGTCGA	0.901
CCTTGGGTCTGTAATCTCACAACTCAGAAGGCCTAGGGAGATTAGAGTATCGGTCGA	0.23
ATGACCTCTTTTAGTAACTGACTTTAACTTGCCTAGGGAGATTAGAGTATCGGTCGA	1.5
CACAGGTAAACATTTGCCTTTAGGGCCCCCGCCTAGGGAGATTAGAGTATCGGTCGA	2.56
TGATAGCCTTTTACCTTGGCAGCCACTGAGGCCTAGGGAGATTAGAGTATCGGTCGA	-0.876
TCAGATAGCTTTAGCCGGACTTTGTCCTTTGCCTAGGGAGATTAGAGTATCGGTCGA	7.78
GGGTCATGGAGCTGGAGGGCAAAGGTCAGAGCCTAGGGAGATTAGAGTATCGGTCGA	7.97
GGAATGACCTTTGATATTTGTGCCTAGTGGGCCTAGGGAGATTAGAGTATCGGTCGA	4.8
AGAACCTGCCCATGACCTTTGGACTGTGACGCCTAGGGAGATTAGAGTATCGGTCGA	9.54
ATGGTCAGTGTTGATAAGAAAGCTGCAGTCGCCTAGGGAGATTAGAGTATCGGTCGA	0.747
GTGCTATCTCAGCTCACTGTAACCTTTGCCGCCTAGGGAGATTAGAGTATCGGTCGA	3.93
GTTGGACTTTGGACCTTTGTGTGTGTGTGTGCCTAGGGAGATTAGAGTATCGGTCGA	7.93
ACGCCCCACCCCCTCCACCCCTGCCTTTCAGCCTAGGGAGATTAGAGTATCGGTCGA	6.39
TATCTGGTTCAAAGGTCATTTCTGCTTGCAGCCTAGGGAGATTAGAGTATCGGTCGA	5.75
AGGGCAAAGGTCACCAGCTAAGCTGTTACTGCCTAGGGAGATTAGAGTATCGGTCGA	5.12
TCTTTTTGCCACTAGGGGTCACTGTCACATGCCTAGGGAGATTAGAGTATCGGTCGA	2.7

Sequence	binding signal [log2 normalized intensity]
GGTCAAAGGTCAGTTTCTTTAAGACAAGTGGCCTAGGGAGATTAGAGTATCGGTCGA	5.53
GGTCAGAAAAAGCTGACGCCCCACCCCCTCGCCTAGGGAGATTAGAGTATCGGTCGA	5.94
TGCTCTCTCATGCCCTTTGCCTCCCTGCATGCCTAGGGAGATTAGAGTATCGGTCGA	3.45
CTGCCCTTTGGAACCTGCCCTCTGTCCCATGCCTAGGGAGATTAGAGTATCGGTCGA	4.15
ACTTTGGAACTCAGTTAATGTACAGAGTATGCCTAGGGAGATTAGAGTATCGGTCGA	0.375
CTTCAAAGGAGTGGAGGAAGGAAGAAGTGTGCCTAGGGAGATTAGAGTATCGGTCGA	0.537
CACATTGCAGTATGCCCCCCCACCCCACACGCCTAGGGAGATTAGAGTATCGGTCGA	6.96
TCTTAGGAAAGAACAGGTCAAAGGTCAGTTGCCTAGGGAGATTAGAGTATCGGTCGA	9.13
TTTGCCATTTGGAGAGAGTTTGGCCCCAGTGCCTAGGGAGATTAGAGTATCGGTCGA	2.44
CGCTCTGAGTGACCTTTCACCCGCGCCCAGGCCTAGGGAGATTAGAGTATCGGTCGA	5.48
GTGCTTGGACCTGCTCTGTTTTCTTTCGGTGCCTAGGGAGATTAGAGTATCGGTCGA	1.49
GGTGAGTCTTTGCCCCTGGACTTTGAATTTGCCTAGGGAGATTAGAGTATCGGTCGA	4.94
AAAGGGGAAAAGGTCAAATACCAAAATGTGGCCTAGGGAGATTAGAGTATCGGTCGA	1.8
CCCGCAGTGAGGGACAAGGCTGTCCCCCATGCCTAGGGAGATTAGAGTATCGGTCGA	1.6
CCTCTGCACCCCACCAAGGACTGGACCACCGCCTAGGGAGATTAGAGTATCGGTCGA	2.34
CTTGGACTTTAACCTTTAGATTACTAGGAAGCCTAGGGAGATTAGAGTATCGGTCGA	6.18
GGAATGTCTGACCAACCTGTCCAAAGGTCAGCCTAGGGAGATTAGAGTATCGGTCGA	7.66
TCTTCAGGCTGGGGCCCCATCGACCTTTGCGCCTAGGGAGATTAGAGTATCGGTCGA	6.79
AGAATCATCTTTGAGCTGGATGACCTTTGTGCCTAGGGAGATTAGAGTATCGGTCGA	7.46
TCTGTATGTCTAAGGTTTCTCAGCCCCATCGCCTAGGGAGATTAGAGTATCGGTCGA	4.27
GGTATGTTAGATTAGTGTGCAGCTTTGTGTGCCTAGGGAGATTAGAGTATCGGTCGA	2.1
CAGGGTGGGGTCTCGCTGCTTCGGCCTTTGGCCTAGGGAGATTAGAGTATCGGTCGA	1.33

Sequence	binding signal [log2 normalized intensity]
CTCACAGAGTGGAGTCTTCCGTTTGATAGAGCCTAGGGAGATTAGAGTATCGGTCGA	-0.436
CTTTGGACTTTCAAAAGTTAAGGTCAAGACGCCTAGGGAGATTAGAGTATCGGTCGA	1.94
TCTTTTCTAAGATATTTGCATAGGCATTGTGCCTAGGGAGATTAGAGTATCGGTCGA	1.94
TCTGACCTCTTTCAAGCCTGAACAAACATGGCCTAGGGAGATTAGAGTATCGGTCGA	0.93
TGGCTGGGCCCTGACCTCAAGTGACCTTTGGCCTAGGGAGATTAGAGTATCGGTCGA	7.17
GGTGAAATAGCTGAACTATTTAAGGCCTTTGCCTAGGGAGATTAGAGTATCGGTCGA	0.822
GGGTCCTGGCAGCACCTGAAGAATTTGGACGCCTAGGGAGATTAGAGTATCGGTCGA	1.23
CACCTTCTTCCTAGGCAATCCCATGACCTTGCCTAGGGAGATTAGAGTATCGGTCGA	3.25
ACCATCCACGGATGCATGATTGCTCTCTACGCCTAGGGAGATTAGAGTATCGGTCGA	-0.932
TGATAGCCATCTGGTGGACTTTGCTCTGCTGCCTAGGGAGATTAGAGTATCGGTCGA	7.44
AGTACCTCTCAAAAATCTCACTCACCCTAAGCCTAGGGAGATTAGAGTATCGGTCGA	-0.279
CTCATTCTTGGAATGCATTGCAAGTCGTATGCCTAGGGAGATTAGAGTATCGGTCGA	1.17
TATCCCTGGAGCCTTAGAAGATGACCTTTTGCCTAGGGAGATTAGAGTATCGGTCGA	5.59
TTTTCTTGGACTTTGGTCATCCTTTACTTTGCCTAGGGAGATTAGAGTATCGGTCGA	6.04
TGAACAATTGATTTATAGCCTTTTTGCCCAGCCTAGGGAGATTAGAGTATCGGTCGA	1.29
TCTGATACATTGGACAACTGTACTTTGGACGCCTAGGGAGATTAGAGTATCGGTCGA	7.2
CTCCAAACATCTTTGGTATGGACTGATATTGCCTAGGGAGATTAGAGTATCGGTCGA	1.5
TGACCTTTGCATTCTTACCCAAGCCCCAAAGCCTAGGGAGATTAGAGTATCGGTCGA	3.73
CCTTGGATCTCCTGCACCTGAACTTTGCTCGCCTAGGGAGATTAGAGTATCGGTCGA	6.35
